From paper PMC7826789 (International Journal of Molecular Sciences, 2021)

Experiments:
Conditions in all cases: Compound Concentration (nM):1000
[1] = tested on: PIK3CA(C420R)
[2] = tested on: PIK3CA(E542K)
[3] = tested on: PIK3CA(E545A)
[4] = tested on: PIK3CA(E545K)
[5] = tested on: PIK3CA(H1047L)
[6] = tested on: PIK3CA(H1047Y)
[7] = tested on: PIK3CA(I800L)
[8] = tested on: PIK3CA(M1043I)
[9] = tested on: PIK3CA(Q546K)
[10] = tested on: PIK3CA
[11] = tested on: PIK3CB
[12] = tested on: PIK3CD
[13] = tested on: PIK3CG
[14] = tested on: T1, PIK4CB
T1 construct: gene PI4KB

[15] = tested on: PIKFYVE
[16] = tested on: PIM1
[17] = tested on: PIM2
[18] = tested on: PIM3
[19] = tested on: PIP5K1A
[20] = tested on: PIP5K1C
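Note: KINOMEscan scanMAX binding as percent activity remaining versus control; lower means stronger binding.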

SMILES | Percent Control [1] [%] | Percent Control [2] [%] | Percent Control [3] [%] | Percent Control [4] [%] | Percent Control [5] [%] | Percent Control [6] [%] | Percent Control [7] [%] | Percent Control [8] [%] | Percent Control [9] [%] | Percent Control [10] [%] | Percent Control [11] [%] | Percent Control [12] [%] | Percent Control [13] [%] | Percent Control [14] [%] | Percent Control [15] [%] | Percent Control [16] [%] | Percent Control [17] [%] | Percent Control [18] [%] | Percent Control [19] [%] | Percent Control [20] [%]
C/C(Nc1ccc(S(N)(=O)=O)cc1)=C1/C(=O)Nc2ccccc21 [GW335962X] | 95 | 100 | 100 | 100 | 100 | 85 | 100 | 100 | 100 | 100 | 100 | 95 | 100 | 100 | 100 | 91 | 95 | 89 | 96 | 84
COc1cc(C=NNc2ncnc3c2cnn3-c2ccccc2)ccc1O [GW513184X] | 78 | 100 | 76 | 100 | 100 | 62 | 100 | 59 | 100 | 78 | 100 | 76 | 22 | 34 | 4.9 | 100 | 100 | 100 | 29 | 51
COc1cc(C)c(N(C)C(=O)CN(C)C)cc1Nc1nc(Nc2cccc(F)c2C(N)=O)c2cc[nH]c2n1 [GSK2219385] | 84 | 100 | 97 | 100 | 100 | 67 | 100 | 100 | 100 | 100 | 100 | 75 | 100 | 85 | 97 | 90 | 92 | 86 | 100 | 100
NS(=O)(=O)c1ccc(N/N=C2\C(=O)Nc3ccc(-c4cnco4)cc32)cc1 [GW276655] | 81 | 89 | 98 | 89 | 94 | 87 | 91 | 87 | 97 | 96 | 98 | 88 | 83 | 75 | 100 | 45 | 96 | 56 | 26 | 55
O=C(Nc1n[nH]c2nc(-c3ccc(O)cc3)c(Br)cc12)C1CC1 [SB-725317] | 92 | 100 | 100 | 100 | 100 | 93 | 100 | 100 | 100 | 100 | 100 | 75 | 100 | 100 | 99 | 23 | 0.4 | 9.3 | 100 | 59
Cc1cc(O)cc(C)c1/C=C/c1cncc(C(N)=O)c1 [GW435821X] | 100 | 100 | 100 | 100 | 100 | 100 | 100 | 88 | 100 | 96 | 100 | 81 | 100 | 100 | 100 | 100 | 100 | 100 | 100 | 67
COc1ccc2cc(-c3c(-c4ccncc4)nc(-c4ccc(S(C)(=O)=O)cc4C)n3C)ccc2c1 [SB-633825] | 88 | 79 | 84 | 81 | 100 | 91 | 83 | 83 | 91 | 70 | 94 | 100 | 79 | 69 | 100 | 78 | 97 | 80 | 95 | 100
COc1ccc(COc2ccc(Cc3cnc(N)nc3N)cc2OC)cc1 [GW632580X] | 100 | 96 | 100 | 91 | 75 | 100 | 93 | 100 | 100 | 76 | 93 | 100 | 77 | 100 | 100 | 100 | 91 | 100 | 94 | 100
Nc1ncnc2occ(-c3ccc(NC(=O)Nc4cc(C(F)(F)F)ccc4F)cc3)c12 [GW770249X] | 100 | 100 | 100 | 100 | 100 | 100 | 100 | 90 | 100 | 100 | 100 | 100 | 100 | 100 | 95 | 100 | 100 | 100 | 100 | 90
COc1ccccc1-c1cc(/C=C2\C(=O)Nc3ncc(Br)cc32)cc(Br)c1O [GW442130X] | 78 | 100 | 76 | 100 | 100 | 50 | 100 | 60 | 100 | 83 | 80 | 64 | 65 | 68 | 30 | 100 | 96 | 100 | 86 | 100
NS(=O)(=O)c1ccc(Nc2ncc(-c3ccccc3)o2)cc1 [GW572399X] | 100 | 100 | 100 | 100 | 93 | 100 | 100 | 93 | 100 | 100 | 100 | 100 | 100 | 71 | 100 | 100 | 100 | 100 | 100 | 74
NS(=O)(=O)c1ccc(N/N=C2\C(=O)Nc3ccc(C(=O)NCCc4c[nH]cn4)cc32)cc1 [GW300660X] | 100 | 100 | 100 | 100 | 98 | 100 | 98 | 81 | 100 | 100 | 100 | 100 | 95 | 100 | 100 | 32 | 100 | 32 | 100 | 0.7
COc1cccc(-n2ncc3c(N/N=C/c4ccncc4)ncnc32)c1 [GW784752X] | 100 | 100 | 100 | 92 | 100 | 100 | 96 | 100 | 100 | 100 | 94 | 100 | 54 | 90 | 18 | 100 | 100 | 100 | 86 | 79
Cl.O=C(Nc1ccc(Oc2ccc3[nH]c(NC(=O)c4ccco4)nc3c2)cc1)Nc1cc(C(F)(F)F)ccc1F [GW683134A] | 100 | 99 | 100 | 100 | 78 | 100 | 100 | 100 | 100 | 100 | 100 | 90 | 100 | 100 | 100 | 100 | 100 | 100 | 100 | 98
COc1cc2ncnc(Nc3ccc4c(cnn4Cc4ccccc4)c3)c2cc1OC.Cl [GW282449A] | 100 | 100 | 100 | 100 | 100 | 100 | 99 | 100 | 100 | 100 | 100 | 100 | 100 | 100 | 93 | 100 | 100 | 100 | 100 | 76
CC1=C(C(=O)Nc2ccc3[nH]ncc3c2)C(c2ccc3ccccc3c2)CC(=O)N1 (stereo not shown) [GSK270822A] | 90 | 83 | 91 | 88 | 97 | 89 | 93 | 74 | 86 | 90 | 70 | 100 | 97 | 73 | 83 | 91 | 100 | 92 | 95 | 99
Cl.O=S1CCN(Cc2ccc(-c3ccc4ncnc(Nc5ccc(OCc6ccccc6)c(F)c5)c4c3)o2)CC1 [GW576924A] | 100 | 100 | 100 | 100 | 100 | 100 | 100 | 88 | 100 | 100 | 96 | 100 | 100 | 100 | 86 | 100 | 100 | 100 | 100 | 67
CC1=C(C(=O)Nc2ccc3[nH]ncc3c2)C(c2ccc(Cl)c(Cl)c2)CC(=O)N1 (stereo not shown) [GSK299115A] | 90 | 73 | 90 | 73 | 97 | 76 | 78 | 68 | 83 | 82 | 75 | 100 | 93 | 80 | 100 | 83 | 100 | 91 | 86 | 100
COc1cccc(-c2c[nH]c3c(N/N=C/c4ccncc4)ncnc23)c1 [GW814408X] | 100 | 100 | 100 | 100 | 99 | 78 | 100 | 99 | 100 | 95 | 100 | 92 | 88 | 100 | 1.1 | 82 | 100 | 75 | 71 | 28
CC(C)COC(=O)c1ccc2c(c1)/C(=C/Nc1ccc(S(N)(=O)=O)cc1)C(=O)N2 [GW416981X] | 100 | 100 | 100 | 100 | 100 | 100 | 100 | 87 | 100 | 100 | 100 | 95 | 100 | 100 | 100 | 81 | 100 | 40 | 33 | 89
